Compound activity: PubChem BioAssay, National Center for Advancing Translational Sciences (NCATS)
This is a sample that favours compounds with a hit; in the whole collection about 19% have one here.
DT40 TDP1 no CPT: qHTS for Inhibitors of human tyrosyl-DNA phosphodiesterase 1 (TDP1): qHTS in cells in absence of CPT; Potency, µM (doses to about 46.2 µM), inactives show at the highest dose activity change, negative = growth inhibition, usual class: inhibitors; DT40 Tdp1-/- hTDP1 cells, no CPT, ATP luminescence, 48 h; hit rate 15% among 420,000; note: nearly all actives have a fitted effect of over 55% in size
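Stably hTDP1-transfected Tdp1-null chicken DT40 cells were treated with library compounds minus camptothecin and grown for at least 48 hr at 37 °C, after which cellular ATP was quantified by luminescence.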
TDP1 block: blocks human tyrosyl-DNA phosphodiesterase 1; Q9NUW8; hit rate 0.28% among 350,000; AID 485290; Potency, µM (series often up to 130 µM), without a hit: top-dose activity change, negative = inhibition, most hits filed as inhibitors; recombinant TDP1, AlphaScreen DNA substrate cleavage; note: nearly all actives have a fitted effect of over 40% in size
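E. coli-derived human Tdp1, 1 nM final. Cpd preinc 15 min RT; substrate 15 nM final, 5 min RT; AS bead mix 10 ug/ml final, 10 min RT. Signal loss = tyrosine-FITC cleavage. No-enzyme wells = max signal.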
DT40 TDP1 CPT: growth inhibition of DT40 Tdp1-/-;hTDP1 cells with camptothecin (screen for TDP1 inhibitors); chicken DT40 Tdp1-/-;hTDP1 cells + 20 nM CPT, ATP luminescence, 48 h; Potency, µM (titrated, usually from 46.2 µM), for the others: at the highest dose activity change, negative = growth inhibition, most hits filed as inhibitors; hit rate 12% among 420,000; AID 686979; note: nearly all actives have a fitted effect of over 55% in size
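Chicken DT40 Tdp1-/- cells stably complemented with human TDP1 were seeded at 400 cells/well in medium containing 20 nM camptothecin, exposed to pin-transferred compounds, and grown at 37 °C for at least 48 hr. Viability was read as ATP luminescence.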
RORgamma inh: ROR gamma (mouse) transcription inhibition; Drosophila S2 Gal4-RORgamma UAS-luciferase reporter, 20 h; Potency, µM (titrated, usually from 53.6 µM), for the others: at the top dose activity change, negative = inhibition, most hits filed as inhibitors; hit rate 5.4% among 310,000; note: nearly all actives have a fitted effect of over 60% in size
Target sequence (P51450 whole entry, looked up, the tested form may be a part): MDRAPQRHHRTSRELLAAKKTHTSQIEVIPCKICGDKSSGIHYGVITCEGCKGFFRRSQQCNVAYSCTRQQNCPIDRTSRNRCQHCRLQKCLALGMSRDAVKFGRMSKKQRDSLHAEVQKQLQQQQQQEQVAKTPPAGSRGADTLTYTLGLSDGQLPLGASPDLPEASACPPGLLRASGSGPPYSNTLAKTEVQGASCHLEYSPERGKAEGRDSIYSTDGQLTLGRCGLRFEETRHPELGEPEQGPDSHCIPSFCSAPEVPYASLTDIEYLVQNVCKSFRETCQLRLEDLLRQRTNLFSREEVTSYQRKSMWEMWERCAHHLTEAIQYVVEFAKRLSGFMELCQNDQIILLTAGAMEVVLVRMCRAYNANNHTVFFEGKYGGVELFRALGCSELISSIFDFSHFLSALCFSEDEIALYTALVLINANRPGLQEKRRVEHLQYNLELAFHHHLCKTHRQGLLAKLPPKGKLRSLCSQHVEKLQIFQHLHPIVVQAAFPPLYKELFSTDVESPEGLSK
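Luminescence from a UAS-regulated Photinus luciferase reporter in stably transfected Drosophila Schneider cells is measured; decreased signal marks ROR gamma inhibition. Fusion expression is induced by 700 uM copper sulfate for 20 hr.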
VP16 counter: Gal4-VP16 reporter inhibition counter-screen; Potency, µM (highest dose often 53.6 µM), for the others: top-dose activity, negative = inhibition, hits mostly inhibitors; hit rate 3.5% among 310,000; Drosophila S2 Gal4-VP16 UAS-luciferase, luminescence, 20 h;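 note: Gal4-VP16 expression switched on by copper sulfate through the metallothionein promoter; nearly all actives have a fitted effect of over 50% in size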
The depositor's hits bear a star. Calls come from the whole dose curve; as a rule, active = well fitted curve in the direction sought with a large enough effect; inconclusive = small, poorly fitted or top-dose-only effect, or another doubt; inactive = no such curve, though single readings can be large; an effect the other way counts as inactive or inconclusive. % is set by controls: 0 for no effect and ±100 for the full control effect; potency is the fitted concentration of half-maximal effect.

What do the screens show for `Cc1ccc(Cn2ncc3c(NCCN(C)C)ncnc32)cc1`?
DT40 TDP1 no CPT: -10%; DT40 TDP1 CPT: -9%; RORgamma inh: 0%; VP16 counter: 4%

What do the screens show for `Cc1ccn2c(=O)cc(C)nc2c1`?
DT40 TDP1 no CPT: 0%; TDP1 block: 2%; DT40 TDP1 CPT: 9%; RORgamma inh: 0%; VP16 counter: -1%

How did NC1=NC[C@H](Cc2ccccc2)N1CCc1cc(C(F)(F)F)cc(C(F)(F)F)c1 do in these assays?
DT40 TDP1 no CPT: 15µM*; TDP1 block: 1%; DT40 TDP1 CPT: 23µM*; RORgamma inh: 2%; VP16 counter: 0%

What do the screens show for `Cc1cn([C@H]2C[C@H](O)[C@@H](COS(=O)(=O)O)O2)c(=O)[nH]c1=O`?
DT40 TDP1 no CPT: 1.6µM*; TDP1 block: 0%; DT40 TDP1 CPT: 3.7µM*

How did O=C(NCCCc1nc2ccccc2n1Cc1c(F)cccc1Cl)C1CCCCC1 do in these assays?
DT40 TDP1 no CPT: -12%; TDP1 block: -3%; DT40 TDP1 CPT: -15%

Results for COc1ccc(-c2ccc(C(=O)NCc3ccc(C(F)(F)F)cc3)c3occc23)c(C)c1 ?
DT40 TDP1 no CPT: 16µM*; DT40 TDP1 CPT: 18µM*

Results for COc1ccc(C(=O)Nc2ccc(C(F)(F)F)n(C)c2=O)cc1 ?
DT40 TDP1 no CPT: -3%; TDP1 block: -2%; DT40 TDP1 CPT: -18%; RORgamma inh: 9%; VP16 counter: -1%

Results for OCCCNC(=S)NC1CCCC1 ?
DT40 TDP1 no CPT: 10%; TDP1 block: 0%; DT40 TDP1 CPT: 13%; RORgamma inh: -6%; VP16 counter: -3%

How did CCOC(=O)C1CCN(c2cc3c(cc2NC(=O)c2ccc(OC)c(OC)c2)n(C)c(=O)n3C)CC1 do in these assays?
DT40 TDP1 no CPT: 5.8µM*; TDP1 block: 2%; DT40 TDP1 CPT: 9.2µM*; RORgamma inh: -9%; VP16 counter: -7%

Results for Cc1cccc(N(C(=O)c2csnn2)C(C(=O)NC(C)(C)C)c2cccnc2)c1 (configuration not stated) ?
DT40 TDP1 no CPT: -9%; TDP1 block: -5%; DT40 TDP1 CPT: 0%; RORgamma inh: 0%; VP16 counter: 1%

How did CCOC(=O)c1cn(CC(=O)Nc2ccccc2C(=O)OCC)nn1 do in these assays?
DT40 TDP1 no CPT: -1%; TDP1 block: 7%; DT40 TDP1 CPT: -1%; RORgamma inh: 0%; VP16 counter: -1%

Results for COc1ccc(-n2cc(CNCCCn3ccnc3)c(-c3cccc(F)c3)n2)cc1 ?
DT40 TDP1 no CPT: -21%; TDP1 block: 2%; DT40 TDP1 CPT: inconclusive; RORgamma inh: 11µM*; VP16 counter: 32µM*

Results for O=C1CC(c2ccco2)Cc2[nH]c(=O)c(C(=O)Nc3ccccc3)cc21 (configuration not stated) ?
DT40 TDP1 no CPT: 10µM*; DT40 TDP1 CPT: inconclusive

Results for O=C1CC(c2ccccc2)=NN1c1nc(-c2ccccc2)cs1 ?
DT40 TDP1 no CPT: -25%; TDP1 block: 8%; DT40 TDP1 CPT: -2%; RORgamma inh: inconclusive; VP16 counter: 8%

What do the screens show for `CCN(CC)CCCNc1nc2cc(OC)c(OC)cc2c2nc(-c3ccccc3)nn12`?
DT40 TDP1 no CPT: 5.2µM*; TDP1 block: 2%; DT40 TDP1 CPT: 21µM*; RORgamma inh: 10µM*; VP16 counter: inconclusive

What do the screens show for `COc1ccc(C(=O)/C=C/c2cc(C(=O)O)cc3c2OCOC3)c(O)c1`?
DT40 TDP1 no CPT: 23µM*; TDP1 block: -7%; DT40 TDP1 CPT: inconclusive; RORgamma inh: -32%; VP16 counter: 27%

How did C#CCN(C[C@@H]1[C@@H](OC(=O)NC2CC2)[C@@H](OC(=O)NC2CC2)Cn2c(=O)n(CCCCCC)c(=O)n21)S(=O)(=O)c1ccc(C)cc1 do in these assays?
DT40 TDP1 no CPT: 18µM*; DT40 TDP1 CPT: inconclusive

How did N#Cc1cnc2sc3ccccc3n2c1=N do in these assays?
DT40 TDP1 no CPT: -28%; TDP1 block: 5%; DT40 TDP1 CPT: -11%; RORgamma inh: -10%; VP16 counter: -8%

What do the screens show for `O=[N+]([O-])c1ccccc1/C=N/NC1=NCCCCC1`?
DT40 TDP1 no CPT: inconclusive; TDP1 block: 0%; DT40 TDP1 CPT: 2%; RORgamma inh: 1%; VP16 counter: 5%

What do the screens show for `CC1=C(C(=O)Nc2ccc(CC(=O)NCc3ccc(OC(C)C)cc3)cc2)SCCO1`?
DT40 TDP1 no CPT: 0.18µM*; DT40 TDP1 CPT: 0.16µM*; RORgamma inh: -11%; VP16 counter: -14%

What do the screens show for `CC(=O)Nc1cccc(NC(=O)CSc2ccc(-c3ccccn3)nn2)c1`?
DT40 TDP1 no CPT: inconclusive; TDP1 block: 5%; DT40 TDP1 CPT: inconclusive; RORgamma inh: -18%; VP16 counter: -10%

What do the screens show for `COc1ccc(COc2cc(-c3cccc(OC)c3)nc3ccc(N)cc23)cc1`?
DT40 TDP1 no CPT: 1.5µM*; TDP1 block: 11%; DT40 TDP1 CPT: 1.5µM*; RORgamma inh: inconclusive; VP16 counter: -6%

What do the screens show for `COc1ccccc1-c1ccc(/C=C2\C=CC(=O)O2)o1`?
DT40 TDP1 no CPT: inconclusive; DT40 TDP1 CPT: 21µM*; RORgamma inh: -6%; VP16 counter: inconclusive

How did CC(=O)NC(c1cc(Cl)c2cccnc2c1O)C1CC1 (configuration not stated) do in these assays?
TDP1 block: -1%

What do the screens show for `CCOC(=O)c1c(CN2CCN(C)CC2)n(-c2ccccc2)c2cc(Br)c(O)cc12`?
DT40 TDP1 no CPT: 23µM*; TDP1 block: 3%; DT40 TDP1 CPT: inconclusive; RORgamma inh: 18%; VP16 counter: -7%

Results for Cc1ccc(C(=O)NC(=S)Nc2ccc3[nH]c(=O)[nH]c3c2)c(C)c1 ?
DT40 TDP1 no CPT: 3%; TDP1 block: 0%; DT40 TDP1 CPT: -1%; RORgamma inh: 3%; VP16 counter: -1%

How did CS(=O)(=O)N1Cc2ccccc2CC1C(=O)Nc1ccccc1C(N)=O (configuration not stated) do in these assays?
DT40 TDP1 no CPT: -23%; TDP1 block: 3%; DT40 TDP1 CPT: 23µM*; RORgamma inh: 3%; VP16 counter: -8%

How did O=C1CN(C(=O)COC(=O)c2c(F)cccc2Cl)c2ccccc2N1 do in these assays?
DT40 TDP1 no CPT: inconclusive; TDP1 block: -1%; DT40 TDP1 CPT: 8%

Results for CCNc1nc(NCC)nc(N/N=C/c2cc(OC)c(OC)c(OC)c2)n1 ?
DT40 TDP1 no CPT: inconclusive; DT40 TDP1 CPT: inconclusive; RORgamma inh: inconclusive; VP16 counter: 0%

What do the screens show for `COc1ccc(C(=O)C2CCCN(Cc3ccc(Sc4nncn4C)o3)C2)cc1F` (configuration not stated)?
DT40 TDP1 no CPT: -6%; TDP1 block: 5%; DT40 TDP1 CPT: -2%; RORgamma inh: 6%; VP16 counter: 4%
